PubChem BioAssay (NCI)
Compounds without any hit were thinned out: in the full panel of roughly 79,000, 15% have a hit. Values without a mark were called inactive. The source made the active and inactive calls. Cut-off read from the data, not from the text of the source: active = growth inhibition above about 70%; inactive = the rest.

What was measured:
[1] = NCI Yeast Anticancer Drug Screen. Data for the rad50 strain (AID 155);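 note: 0% = growth of vehicle-only cultures of the same strain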; conditions: S. cerevisiae rad50 strain growth inhibition; at 50.0 µM; hits give high values
Procedure, shortened: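 Genetically altered yeast (DNA repair pathway); compound treatment; growth inhibition vs vehicle ctrl.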

[2] = NCI Yeast Anticancer Drug Screen. Data for the mec2-1 strain (AID 157); conditions: S. cerevisiae mec2-1 strain, at 50.0 µM, hits give high values
Procedure, shortened: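 Vehicle-treated cultures served as reference for growth inhibition of compound-exposed mec2-1 yeast.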

[3] = NCI Yeast Anticancer Drug Screen. Data for the sgs1 mgt1 strain (AID 161);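 note: 0% = growth of cultures given vehicle only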; conditions: S. cerevisiae sgs1 mgt1 strain, at 50.0 µM, hits give high values
Procedure, shortened: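 Test agents were incubated with a DNA-repair-mutant yeast strain. Growth was then read and compared against vehicle-treated controls.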

[4] = NCI Yeast Anticancer Drug Screen. Data for the cln2 rad14 strain (AID 165);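 note: 0% = growth equal to vehicle treated cultures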; conditions: S. cerevisiae cln2 rad14 strain, at 50.0 µM, hits give high values
Procedure, shortened: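 Each compound was tested on cln2 rad14 yeast. Inhibition of growth was calculated against vehicle-exposed controls.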

[5] = NCI Yeast Anticancer Drug Screen. Data for the bub3 strain (AID 167); conditions: S. cerevisiae bub3 mutant strain, at 50.0 µM, hits give high values
Procedure, shortened: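 Yeast carrying a defined mutation is treated with each compound, and growth is compared with that of vehicle-exposed cells to give inhibition.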

[6] = NCI Yeast Anticancer Drug Screen. Data for the mlh1 rad18 strain (AID 175); conditions: S. cerevisiae mlh1 rad18 strain growth inhibition; at 50.0 µM; hits give high values
Procedure, shortened: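 Vehicle-treated cultures served as the reference for growth inhibition in a yeast strain carrying DNA damage repair alterations exposed to each compound.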

Structure (SMILES): O=C(O)/C=C/C(=O)N(c1ccccc1)N(C(=O)/C=C/C(=O)O)c1ccccc1
- growth inhibition [1]: 5.9%
- growth inhibition [2]: -9.05%
- growth inhibition [3]: 5.15%
- growth inhibition [4]: 5.65%
- growth inhibition [5]: 5.55%
- growth inhibition [6]: 17.5%

Structure (SMILES): COc1ccc(C(O)C(=O)c2nc3ccc(Cl)cc3[nH]c2=O)cc1 (configuration not stated)
- growth inhibition [1]: -30.1%
- growth inhibition [2]: -28.6%
- growth inhibition [3]: -22.2%
- growth inhibition [4]: -33.7%
- growth inhibition [5]: -16.6%
- growth inhibition [6]: -20.2%

Structure (SMILES): COC12C=CC(CC1)C(C)(C)C2=O (configuration not stated)
- growth inhibition [1]: 8.85%
- growth inhibition [2]: -4.7%
- growth inhibition [3]: -3.9%
- growth inhibition [4]: 3.2%
- growth inhibition [5]: -3.05%
- growth inhibition [6]: -0.55%

Structure (SMILES): Cc1ccccc1C(=O)Oc1ccccc1Cl
- growth inhibition [1]: 12%
- growth inhibition [2]: 17.7%
- growth inhibition [3]: -6.2%
- growth inhibition [4]: 4.25%
- growth inhibition [5]: 13.2%
- growth inhibition [6]: 11.3%

Structure (SMILES): NC(=O)N/N=C/c1ccc(O)cc1
- growth inhibition [1]: 5.15%
- growth inhibition [2]: -1.15%
- growth inhibition [3]: 1%
- growth inhibition [4]: -11.1%
- growth inhibition [5]: -3.85%
- growth inhibition [6]: -1.5%

Structure (SMILES): CCC1(CC)C(=O)N(C(=O)c2ccc(Cl)cc2)N(C(=O)c2ccccc2Cl)C1=O
- growth inhibition [1]: 22.3%
- growth inhibition [2]: 23.8%
- growth inhibition [3]: 5.8%
- growth inhibition [4]: 41.8%
- growth inhibition [5]: 49.2%
- growth inhibition [6]: -53.5%

Structure (SMILES): CN(C)Cc1cc(C(C)(C)C)cc(CN(C)C)c1O
- growth inhibition [1]: -4%
- growth inhibition [2]: -6.2%
- growth inhibition [3]: -13%
- growth inhibition [4]: -20.1%
- growth inhibition [5]: -36.4%
- growth inhibition [6]: -0.05%

Structure (SMILES): Cc1nn(-c2ccccc2)nc1C(=O)Nc1ccc2[nH]ncc2c1
- growth inhibition [1]: -39.2%
- growth inhibition [2]: -48.1%
- growth inhibition [3]: -8.95%
- growth inhibition [4]: -15.8%
- growth inhibition [5]: -22.9%
- growth inhibition [6]: -24.6%

Structure (SMILES): Nc1ccc(N=Nc2ccccc2)c(N)c1
- growth inhibition [1]: 29.5%
- growth inhibition [2]: 19.6%
- growth inhibition [3]: 27%
- growth inhibition [4]: -52.1%
- growth inhibition [5]: 8.55%
- growth inhibition [6]: 28.6%

Structure (SMILES): Cc1nc2ccc(S(=O)(=O)Nc3ccc(Cl)cc3)cc2c(=O)n1NC(=O)CNc1ccc(Cl)cc1
- growth inhibition [1]: 33.3%
- growth inhibition [2]: 22.4%
- growth inhibition [3]: 42.2%
- growth inhibition [4]: 15.6%
- growth inhibition [5]: 19.9%
- growth inhibition [6]: 24.2%

Structure (SMILES): Cc1cc(C)c[n+](-c2nc3c([O-])n(C)c(=O)n(C)c-3n2)c1
- growth inhibition [1]: -5.35%
- growth inhibition [2]: 3.15%
- growth inhibition [3]: -17.8%
- growth inhibition [4]: -5.45%
- growth inhibition [5]: -8.25%
- growth inhibition [6]: -4.15%

Structure (SMILES): COc1ccccc1OCC(COC(=O)Nc1ccccc1)OC(=O)Nc1ccccc1 (configuration not stated)
- growth inhibition [1]: -44.2%
- growth inhibition [2]: -27.2%
- growth inhibition [3]: -30.4%
- growth inhibition [4]: -0.6%
- growth inhibition [5]: -17.6%
- growth inhibition [6]: -17.8%

Structure (SMILES): CCCC(C)(C#N)c1ccc(OC)cc1 (configuration not stated)
- growth inhibition [1]: 33.8%
- growth inhibition [2]: 13.2%
- growth inhibition [3]: 31.6%
- growth inhibition [4]: 1.65%
- growth inhibition [5]: 32.4%
- growth inhibition [6]: -11.8%

Structure (SMILES): O=C(O)CCC(=O)Nc1cc(C(F)(F)F)ccc1Cl
- growth inhibition [1]: 24.1%
- growth inhibition [2]: 13.7%
- growth inhibition [3]: 7.8%
- growth inhibition [4]: 25.1%
- growth inhibition [5]: 14.8%
- growth inhibition [6]: 7.5%

Structure (SMILES): OC(c1ccccc1)(c1ccc(-c2ccccc2)cc1)c1cccc2ccccc12 (configuration not stated)
- growth inhibition [1]: 28.3%
- growth inhibition [2]: -14.2%
- growth inhibition [3]: 21.8%
- growth inhibition [4]: 9.2%
- growth inhibition [5]: -2.6%
- growth inhibition [6]: 5.35%

Structure (SMILES): CC(NNC(=S)N1CC2CCC(CC2)C1)c1cccc[n+]1[O-] (configuration not stated)
- growth inhibition [1]: 93.1% (active)
- growth inhibition [2]: 37.4%
- growth inhibition [3]: 92.5% (active)
- growth inhibition [4]: 84.7% (active)
- growth inhibition [5]: 48.8%
- growth inhibition [6]: 59.6%

Structure (SMILES): N#CC(c1ccccc1)C(C#N)c1ccc(Cl)cc1 (configuration not stated)
- growth inhibition [1]: 5.75%
- growth inhibition [2]: 16.2%
- growth inhibition [3]: -1.35%
- growth inhibition [4]: -98.5%
- growth inhibition [5]: 22.4%
- growth inhibition [6]: 3.8%

Structure (SMILES): CC(=O)Nc1ccc(/C=C/c2csnn2)cc1
- growth inhibition [1]: -7.8%
- growth inhibition [2]: 7.7%
- growth inhibition [3]: 11.9%
- growth inhibition [4]: 8.7%
- growth inhibition [5]: -4.45%
- growth inhibition [6]: -3.2%

Structure (SMILES): CC(C)SCC(N)C(=O)O (configuration not stated)
- growth inhibition [1]: -17.8%
- growth inhibition [2]: -10.7%
- growth inhibition [3]: -2.65%
- growth inhibition [4]: -15%
- growth inhibition [5]: -11.8%
- growth inhibition [6]: -15.8%

Structure (SMILES): CC(=O)c1cccc(F)c1C(C)c1ccc2ccccc2c1 (configuration not stated)
- growth inhibition [1]: -3.85%
- growth inhibition [2]: 0.6%
- growth inhibition [3]: -8.8%
- growth inhibition [4]: 3.35%
- growth inhibition [5]: 15.4%
- growth inhibition [6]: 1.65%

Structure (SMILES): COc1ccccc1C1c2cc3c(cc2OC(C)(OC)C1C)OCO3 (configuration not stated)
- growth inhibition [1]: -3.4%
- growth inhibition [2]: -17.2%
- growth inhibition [3]: 18.1%
- growth inhibition [4]: -12.7%
- growth inhibition [5]: -10.2%
- growth inhibition [6]: 14.1%

Structure (SMILES): COC1/C=C/OC2(C)Oc3c(C)c(O)c4c(O)c(c(/C=N/N5CC(C)N(C(=O)c6ccccc6)C(C)C5)c(O)c4c3C2=O)NC(=O)C(C)=C/C=C/C(C)C(O)C(C)C(O)C(C)C(OC(C)=O)C1C (configuration not stated)
- growth inhibition [1]: -5.8%
- growth inhibition [2]: -13.6%
- growth inhibition [3]: -23.8%
- growth inhibition [4]: 24.6%
- growth inhibition [5]: 25.2%
- growth inhibition [6]: 5.45%

Structure (SMILES): COc1cccc(C(=O)c2ccc(OC)cc2C(=O)O)c1
- growth inhibition [1]: 5.95%
- growth inhibition [2]: -10.2%
- growth inhibition [3]: -2.8%
- growth inhibition [4]: -31.9%
- growth inhibition [5]: 4.3%
- growth inhibition [6]: 0.85%

Structure (SMILES): NNC(=O)C(O)C(O)C(=O)NN (configuration not stated)
- growth inhibition [1]: 8.5%
- growth inhibition [2]: -6.8%
- growth inhibition [3]: -20.2%
- growth inhibition [4]: 46.6%
- growth inhibition [5]: -8.05%
- growth inhibition [6]: -8.1%

Structure (SMILES): Cc1c(C2(c3cc(C(C)C)c(O)c(CN(CC(=O)O)CC(=O)O)c3C)OS(=O)(=O)c3ccccc32)cc(C(C)C)c(O)c1CN(CC(=O)O)CC(=O)O
- growth inhibition [1]: 4.3%
- growth inhibition [2]: 0.7%
- growth inhibition [3]: -1.75%
- growth inhibition [4]: 24.7%
- growth inhibition [5]: 2.8%
- growth inhibition [6]: 4.95%

Structure (SMILES): Nc1nc2nc(C(=O)O)c(=S)[nH]c2c(=O)[nH]1
- growth inhibition [1]: 11.1%
- growth inhibition [2]: 3.8%
- growth inhibition [3]: 1.9%
- growth inhibition [4]: -10.9%
- growth inhibition [5]: 7.6%
- growth inhibition [6]: -8.25%

Structure (SMILES): O=c1[nH]n(Cc2ccccn2)c2ccc([N+](=O)[O-])cc12
- growth inhibition [1]: 4.1%
- growth inhibition [2]: -7.8%
- growth inhibition [3]: -26.8%
- growth inhibition [4]: 0.95%
- growth inhibition [5]: 6.45%
- growth inhibition [6]: -14.2%

Structure (SMILES): Cc1ccc(/C(O)=C/C(=O)C(=O)NN=C(c2ccccc2)c2ccccc2)cc1
- growth inhibition [1]: 5.9%
- growth inhibition [2]: -11.9%
- growth inhibition [3]: 26.8%
- growth inhibition [4]: 4.85%
- growth inhibition [5]: 20.3%
- growth inhibition [6]: -1.85%

Structure (SMILES): COc1cc2c(oc(=O)c3c4occc4cc(OC)c23)c2cccc(O)c12
- growth inhibition [1]: -31.6%
- growth inhibition [2]: -47%
- growth inhibition [3]: -37.2%
- growth inhibition [4]: -13.6%
- growth inhibition [5]: -24.8%
- growth inhibition [6]: -56.2%

Structure (SMILES): Cc1cc(C)c(S(=O)(=O)O)c(Cc2ccccc2)c1
- growth inhibition [1]: -14.4%
- growth inhibition [2]: -10.6%
- growth inhibition [3]: 31.5%
- growth inhibition [4]: -11.6%
- growth inhibition [5]: -3.35%
- growth inhibition [6]: 0.45%

Structure (SMILES): Cc1nc2cncnc2n(CCN2CCOCC2)c1=O
- growth inhibition [1]: 15.1%
- growth inhibition [2]: 16.2%
- growth inhibition [3]: 23.2%
- growth inhibition [4]: -2.35%
- growth inhibition [5]: -2.45%
- growth inhibition [6]: 20.4%

Structure (SMILES): C[Si](C)(C)COC(N)=O
- growth inhibition [1]: -5.5%
- growth inhibition [2]: 10.8%
- growth inhibition [3]: -12.4%
- growth inhibition [4]: 8.1%
- growth inhibition [5]: 9.4%
- growth inhibition [6]: 0.45%

Structure (SMILES): c1ccc2c(c1)CCCN2c1ncnc2ccccc12
- growth inhibition [1]: -10.2%
- growth inhibition [2]: -8.45%
- growth inhibition [3]: -2.8%
- growth inhibition [4]: -62.6%
- growth inhibition [5]: 15.6%
- growth inhibition [6]: -7.4%

Structure (SMILES): Cc1ccc(S(=O)(=O)NC(=O)C2S(=O)(=O)OCCOS2(=O)=O)cc1
- growth inhibition [1]: -2.75%
- growth inhibition [2]: 4.15%
- growth inhibition [3]: -7.1%
- growth inhibition [4]: -1.85%
- growth inhibition [5]: -11.3%
- growth inhibition [6]: -16.4%

Structure (SMILES): COc1c2c(cc3c1-c1c(cc4c(c1OC)OCO4)CC(C)C(C)C3)OCO2 (configuration not stated)
- growth inhibition [1]: 12.4%
- growth inhibition [2]: 24.4%
- growth inhibition [3]: 21%
- growth inhibition [4]: 15.2%
- growth inhibition [5]: 40.1%
- growth inhibition [6]: 29.6%

Structure (SMILES): Nc1nc(N)c2cc(N3CCCC3c3ccc(Cl)cc3)ccc2n1 (configuration not stated)
- growth inhibition [1]: 90.8% (active)
- growth inhibition [2]: 92.5% (active)
- growth inhibition [3]: 91.5% (active)
- growth inhibition [4]: 90.5% (active)
- growth inhibition [5]: 91.6% (active)
- growth inhibition [6]: 91% (active)

Structure (SMILES): CCOCCCN
- growth inhibition [1]: 37.5%
- growth inhibition [2]: 16.7%
- growth inhibition [3]: 6.85%
- growth inhibition [4]: 3.4%
- growth inhibition [5]: 16.9%
- growth inhibition [6]: 5.25%
